The text below walks through data of PubChem BioAssay (NCI).

Common to all, as to test: NCI-60 one-dose screen, 48 h (100 = growth as untreated, 0 = no growth, -100 = all killed)
Common to all, as to conditions: 10 µM unless noted

The test system of test [1] is BT-549 breast.
For test [2], the system named is MDA-MB-435 melanoma.
The test system of test [3] is MCF7 breast.
Test [4] deals with HCT-116 colon.
Test [5] deals with HCC-2998 colon.
Test [6] has as its system KM12 colon.
The test system of test [7] is SW-620 colon.

The panel holds about 83,000 compounds, 20% with a hit somewhere; the sample as a whole holds those more often.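 The test compound was applied at a single concentration to cells in 96-well plates for 48 hours, and percent growth was recorded.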 A number with no mark means an inactive call. Activity calls are given as the source filed them. How the source made its calls: active means growth percent below 10; inactive means the rest.

As for `O=C1C2=C(C(=O)c3c(O)cccc31)C(c1ccco1)c1sc(=O)[nH]c1S2` (configuration not stated), the growth was -96.8% (active) in test [1]; -45.3% (active) in test [2]; -14.2% (active) in test [3]; -2.88% (active) in test [4]; 4.16% (active) in test [5].

Regarding `OC1CCN(CCCOc2c3ccc(Cl)cc3nc3c2oc2ccc(Cl)cc23)CC1`, the growth is 46.6% in test [1]; -70.4% (active) in test [2]; -79.7% (active) in test [3]; 12.3% in test [4]; 36.8% in test [5]; -74.3% (active) in test [6].

For `Nc1nc(N)c2c(n1)NC(c1ccc(F)cc1)CC(c1ccc(Nc3nc(NCCO)nc(Nc4ccc(Cl)cc4)n3)cc1)=N2` (configuration not stated), the growth was 42.7% in test [1]; -71.4% (active) in test [2]; -66.5% (active) in test [3]; -80.4% (active) in test [5]; -16.9% (active) in test [6].

As for `Cn1ccnc1C(=O)/C=C/c1ccc(NC(=O)Nc2ccccc2)cc1`, the growth in test [1] is -3.85% (active); in test [2] it was -13.3% (active); in test [3], 6.81% (active); in test [4] it was 3.54% (active); in test [5] it was -22% (active); in test [6] it was 1.03% (active).

On to `N#Cc1ccc(C(=O)CSc2nc(Nc3ccc(S(N)(=O)=O)cc3)c3ccccc3n2)cc1`, for which the growth in test [1] was 111%; in test [2], 108%; in test [3], 98.6%; in test [4] it was 100%; in test [5] it was 119%; in test [6], 107%.

Turning to `COc1cc(/C=C/C(=O)c2ccc(F)cc2)ccc1Oc1nc(NCCO)nc(N2CCOCC2)n1`, the growth in test [1] was 86.3%; in test [2], 48%; in test [3], 10.2%; in test [5], 103%; in test [6], 27.3%.

Turning to `O=C1[C@H]2Cc3c([nH]c4ccccc34)[C@@H](c3ccc(Br)cc3)N2C(=O)CN1C1CCN(Cc2ccccc2)CC1`, the growth is 93.4% in test [1]; 36.9% in test [2]; 6.48% (active) in test [3]; 9.04% (active) in test [4]; 36.7% in test [6].

With `Cc1c(Nc2nnc(SCC(=O)Nc3sc4c(c3C#N)CCCC4)s2)c(=O)n(-c2ccccc2)n1C`, the growth in test [1] was 113%; in test [2] it was 104%; in test [3], 93.5%; in test [4] it was 102%; in test [5] it was 115%; in test [6] it was 98%.

Consider `C#Cc1nc(C2=C(C)/C(=N/OCc3ccccc3)CC2)cs1`, for which the growth is 58.1% in test [1]; 80.1% in test [2]; 85.6% in test [7]; 40.6% in test [4]; 19.6% in test [6].

For `COc1cccc(-c2nn(-c3ccccc3)cc2-c2ccnc(N3CCN(C(=O)c4ccccc4)CC3)c2)c1`, the growth was 91.4% in test [1]; 17% in test [2]; 85.5% in test [3]; 73.3% in test [4]; 113% in test [5].

With `CCCC(=O)NC(c1ccc(N(CC)CC)cc1)c1cc(C)c2cccnc2c1O` (configuration not stated), the growth was 29.9% in test [1]; 34.8% in test [2]; 14.3% in test [3]; 16.8% in test [4]; 33.9% in test [5]; 29.6% in test [6].

`N#Cc1nc(-c2ccccc2)oc1N1CC[C@@H](CO)C1`: the growth is 117% in test [1], 99% in test [2], 103% in test [4] and 111% in test [6].

On to `CCOc1ccc2nc(NC(=O)c3ccc(C(F)(F)F)cc3)sc2c1`, for which the growth in test [2] was 96.6%; in test [7] it was 103%; in test [3] it was 98.6%.

Turning to `COc1ccc(-n2c(SCC(=O)Nc3ccc(-c4nc5ccccc5[nH]4)cc3)nc3ccccc3c2=O)cc1`, the growth was -65% (active) in test [1]; -14.4% (active) in test [2]; -49.2% (active) in test [3]; -39.6% (active) in test [4]; 34.8% in test [5]; 18.7% in test [6].

Regarding `CNC(=O)c1cc(-c2ccc(NC(=O)Nc3ccc(N4CCOCC4)c(C(F)(F)F)c3)cc2)nc2cccnc12`, the growth in test [1] was 84.8%; in test [2], 72.6%; in test [3], 12.3%; in test [4], 52.3%.

Regarding `N#Cc1nc(-c2ccccc2)oc1S(=O)(=O)N1CCN(CCc2ccccn2)CC1`, the growth is 22.9% in test [2], -24.2% (active) in test [7], 28% in test [3] and 11.9% in test [4].

Regarding `O=C(N/N=C/c1ccc(Br)s1)c1[nH]c2ccc(Br)cc2c1-c1ccccc1`, the growth in test [2] was -5.5% (active); in test [7] it was 23.6%; in test [3], 7.06% (active); in test [4], -14.2% (active); in test [5], 20.5%; in test [6] it was 8.2% (active).

For the molecule `COc1ccc(C(=O)/C=C/c2ccc(OCc3ccc(C)cc3)c(OC)c2)cc1OC`, the figures for the growth in test [2], in test [7] and in test [5] were 82.6%, 45.5% and 91.1%, respectively.

As for `O=C1Nc2cc(Cl)ccc2/C1=C\c1ccc(OCc2ccc(Br)cc2F)cc1`, the growth was -37.7% (active) in test [2]; -49.7% (active) in test [7]; 9.35% (active) in test [3]; -95% (active) in test [4]; 17% in test [5]; -31.9% (active) in test [6].

With `Cn1cc(-c2cc(N)n3nc(-c4cn(C)c5ccc(Cl)cc45)cc3n2)c2cc(Cl)ccc21`, the growth in test [2] is 16.5%; in test [7], 14.6%; in test [3] it was 17.3%; in test [4], 75.5%; in test [5], 98.4%; in test [6], 60.1%.

For `CSc1ccc2c(c1)N(C(=O)/C(C#N)=C/c1c[nH]c3ccccc13)c1ccccc1S2`, the growth in test [2] was 11.7%; in test [7], 34.5%; in test [3], 23.1%; in test [4], 24.3%.

Take `CCOC(=O)c1c(Nc2ccccc2)nn2c(N)c(C#N)c(-c3ccc(Cl)cc3)nc12`: the growth in test [2] was 70.3%; in test [7], 65.8%; in test [4], 59.9%; in test [5], 83.5%; in test [6], 64.1%.

For the molecule `Cn1ccnc1C(=O)/C=C/c1ccc(NC(=O)Nc2ccc(Cl)cc2)cc1`, the growth in test [2] is 75%; in test [7], 71%; in test [3] it was 38.1%; in test [4], 25%; in test [5] it was 90.2%; in test [6] it was 49.6%.
